Data reported in PubChem BioAssay AID651903 (Broad Institute, 2012).
Out of some 22,000 compounds screened, about 1,100 (5%) were called active. The sample holds actives, similar compounds and a random draw of the others, so the mix is not that of the screen. No stated cut-off is given here; in the data, active means activity score above about 55%; inconclusive means no clear call, values can overlap the other calls; inactive means below that.

Assay: inhibitors of intracellular Trypanosoma cruzi, primary screen, cell-based, plate reader, single point, set 2 (AID 651903);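 further: parasites and compound incubated about four days before reading; 0% = median of neutral control wells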
Details: intracellular Trypanosoma cruzi in host cells, at 5.01 µM, hits give high values
With `C[C@H](CO)N1C[C@H](C)[C@@H](CN(C)Cc2ccccc2C(F)(F)F)OCc2cn(nn2)CCCC1=O` the activity score (inhibition) was -23.6% (inactive). In the case of `C[C@H]1CN([C@@H](C)CO)C(=O)Cc2cc(NC(=O)Nc3ccc(C(F)(F)F)cc3)ccc2O[C@@H]1CN(C)S(=O)(=O)c1ccc(Cl)cc1`, the activity score (inhibition) is reported as -15.1% (inactive). With `C[C@H](CO)N1C[C@H](C)[C@@H](CN(C)S(C)(=O)=O)Oc2c(NC(=O)c3ccc(-c4nccs4)cc3)cccc2C1=O` the activity score (inhibition) was -3.29% (inactive). In the case of `Cc1cccc(S(=O)(=O)N(C)C[C@@H]2OCc3cnnn3CCCC(=O)N([C@H](C)CO)C[C@@H]2C)c1`, the activity score (inhibition) is reported as 5.66% (inactive). In the case of `Cc1ccc(S(=O)(=O)N(C)C[C@H]2Oc3c(NC(=O)C4CC4)cccc3C(=O)N([C@@H](C)CO)C[C@@H]2C)cc1`, the activity score (inhibition) is reported as 0.737% (inactive). In the case of `Cc1ccc(S(=O)(=O)N(C)C[C@H]2Oc3ccc(NS(C)(=O)=O)cc3CC(=O)N([C@@H](C)CO)C[C@H]2C)cc1`, the activity score (inhibition) is reported as 5.47% (inactive). For `CC(C)NC(=O)N(C)C[C@@H]1Oc2c(cccc2N(C)C)C(=O)N([C@H](C)CO)C[C@@H]1C`, the activity score (inhibition) was -30.9% (inactive). With `COc1ccc(S(=O)(=O)N(C)C[C@H]2Oc3c(NS(=O)(=O)c4ccc(F)cc4)cccc3C(=O)N([C@H](C)CO)C[C@H]2C)cc1` the activity score (inhibition) was 71.9% (active). With `C[C@@H]1CN([C@H](C)CO)C(=O)Cc2cc(NC(=O)CCCN(C)C)ccc2O[C@@H]1CN(C)Cc1ccc(Oc2ccccc2)cc1` the activity score (inhibition) was -28.8% (inactive). For `C[C@H](CO)N1C[C@H](C)[C@H](CN(C)S(C)(=O)=O)Oc2c(NC(=O)c3ccc(-c4nccs4)cc3)cccc2C1=O`, the activity score (inhibition) was 9.35% (inactive). In the case of `C[C@H](CO)N1C[C@H](C)[C@H](CN(C)C(=O)Nc2ccc3c(c2)OCO3)Oc2ccc(NS(=O)(=O)c3ccc(Cl)cc3)cc2CC1=O`, the activity score (inhibition) is reported as -5.11% (inactive). For `C[C@H](CO)N1C[C@H](C)[C@H](CN(C)Cc2ccc(-c3ccccc3)cc2)Oc2ccc(NC(=O)Nc3ccc(F)cc3)cc2CC1=O`, the activity score (inhibition) was 58.8% (active). With `C[C@@H]1CN([C@H](C)CO)C(=O)c2cccc(NC(=O)c3ccc(-c4nccs4)cc3)c2O[C@@H]1CN(C)C(=O)Nc1ccc(C(F)(F)F)cc1` the activity score (inhibition) was 38.2% (inactive). For `C[C@H]1CN([C@@H](C)CO)C(=O)c2cc(NC(=O)Nc3ccc4c(c3)OCO4)ccc2O[C@@H]1CN(C)Cc1ccc(Oc2ccccc2)cc1`, the activity score (inhibition) was 70.1% (active). With `Cc1noc(C)c1NC(=O)Nc1ccc2c(c1)C(=O)N([C@H](C)CO)C[C@H](C)[C@@H](CN(C)C(=O)Nc1ccccc1)O2` the activity score (inhibition) was -16.8% (inactive).
